Out of some 1,300 compounds screened, about 1,200 (92%) were called active.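 The calls were made as follows: active = inhibition of the VIM-2 beta-lactamase enzyme above about 11% from the earlier first-round screen (limit read from the data); inactive = the rest.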 The set was probably picked from earlier hits. A selection follows.
test system: VIM-2 metallo-beta-lactamase (Pseudomonas aeruginosa); experiment: inhibition of VIM-2 nitrocefin hydrolysis – biochemical, epi-absorbance, hits shared with IMP-1 screen, confirmation (AID 2187); details: purified VIM-2, nitrocefin hydrolysis, at 5.6 µM, active compounds read high;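 also: 0% = VIM-2 with DMSO and 100% = buffer wells without enzyme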

inhibition, inactive:
CCCc1ccc(OCCNC(=O)c2ccco2)cc1 0.92%

inhibition, active:
COc1ccc(Nc2cc(C)nc(-n3nc(C)cc3C)n2)cc1 25.1%, Cc1nc2ccccc2c2oc(C(=O)NCCCN3CCC(C)CC3)cc12 29.2%, O=C(NC(=S)Nc1ccccc1C(=O)O)c1ccc(-c2ccc(Br)cc2)o1 8.47%, Nc1cccc2c1C(=O)N(Cc1nnc(-c3ccccc3Br)o1)C2=O 18.7%, CC(C)(C)CC(=O)Nc1nnc(SCC(=O)NCc2cccs2)s1 27.4%, O=c1[nH]c(-c2ccccc2)c(-c2ccccc2)[nH]1 45.7%, CCN1CCN(CCNC(=O)c2ccc3c(c2)NC(=O)/C(=C\c2ccc(OC)c(OC)c2)S3)CC1 30.4%, CCC1CCCCN1CCCNC(=O)c1cc2c(Cl)nc3ccccc3c2s1 (configuration not stated) 32.2%, Cc1cc(NCc2ccco2)n2c(nc3ccccc32)c1C#N 53%, Cc1ccc2nc(C)c3c(c2c1)N(c1ccccc1)CC3 25.2%, COC(=O)c1c(NC(=O)c2ccc(S(=O)(=O)N3CCOCC3)cc2)sc2c1CCN(C(C)C)C2 71.3%, COc1nc(N=C(N)N)nc2c(C)cccc12 24.9%, CCOCCCNc1c(CC)c(C)c(C#N)c2nc3ccccc3n12 20.6%, COc1ccc(/C=N/N(C)C2=NS(=O)(=O)c3ccccc32)cc1OC 20.6%, Cc1cc([N+](=O)[O-])c(-c2ccc(/C=N/n3cnnc3)o2)cc1Cl 67.5%, Cc1cc(-c2ccc(/C=N/n3cnnc3)o2)c([N+](=O)[O-])cc1C 69.9%, CCN(CC)c1ccc2cc(C(N)=O)/c(=N\NC(=O)c3ccncc3)oc2c1 37.4%, CC(=O)c1ccc(-c2ccc(Cn3c(C)nc4cc(N)c(C)nc43)cc2)cc1 26.6%, O=C(COc1cc2oc(=O)c3c(c2cc1Cl)CCC3)NCCCN1CCOCC1 34.9%, Fc1ccc(-c2ccc(CNCc3ccccn3)o2)cc1Cl 54.3%, Cn1c2ccccc2c(=O)c2c(O)cccc21 38.6%, COc1cc(/C=N/Nc2nn3cnnc3c3ccccc23)cc(OC)c1OC 53.9%, Clc1cc(-c2ccc(/C=N/n3cnnc3)o2)ccc1Br 57%, COc1ccc(CCn2c(=N)c(C(=O)NCC3CCCO3)cc3c(=O)n4cccc(C)c4nc32)cc1OC (configuration not stated) 27.6%, CCOc1cc(/C=C2\SC(N3CCCC(C)C3)=NC2=O)ccc1O (configuration not stated) 20.7%, COc1ccc(-c2nn3c(-c4ccccc4)nnc3s2)cc1OC 34.6%, O=C1Nc2cc(C(=O)N3CCC(N4CCCCC4)CC3)ccc2S/C1=C\c1ccccc1 38.5%, CC1CCCC(C)N1CCCNC(=O)c1cc2c(=O)n(C)c3ccccc3c2n1C (configuration not stated) 29.3%, CCOC(=O)N1CCN(C(=O)C2CCN(c3ncnc4c3sc3cccc(F)c34)CC2)CC1 22%, O=C(NCCCN1CCOCC1)c1cnn2c(-c3ccccc3)cc(-c3ccccc3)nc12 45.4%, Cn1c(-c2sccc2OCc2cccc(C(F)(F)F)c2)n[nH]c1=S 37.3%, COc1ccc(Cc2nnc(NS(=O)(=O)Cc3ccccc3)s2)cc1 21.1%, C=CCn1c(-c2ccccc2OCC)n[nH]c1=S 24.7%, COc1cc(NC(=O)C2=C(C)OCCS2)c(Cl)cc1C(=O)NCCN1CCN(C)CC1 34.3%, Cc1cccn2c(=O)c(C=O)c(Nc3ccc(S(N)(=O)=O)cc3)nc12 26.6%, CCN(CC)CCOc1ccc2c(c1)C(=NNC(=O)c1ccccn1)c1cc(OCCN(CC)CC)ccc1-2 43.4%, CCc1cc(=O)oc2cc(C)cc(OCC(=O)N3CCC[C@@H]3C(=O)O)c12 19.7%, CN1CCN(c2ccc(NC(=O)c3ccc4c(c3)[nH]c(=O)n4Cc3ccc(F)cc3)cc2)CC1 33.6%, CNC(=O)c1ccsc1NC(=O)c1ccc(S(=O)(=O)N2CCOCC2)cc1 26.7%, CC(NS(=O)(=O)c1ccccc1)c1n[nH]c(=S)n1-c1ccccc1 (configuration not stated) 28.1%, COc1cc(-c2nn3c(-c4cccc(C)c4)nnc3s2)cc(OC)c1OC 22.1%, Nc1nnc2c(C(F)(F)F)nc3ccccc3n12 21.3%, NC(=O)C1CCN(C(=O)COc2ccc3c4c(c(=O)oc3c2)CCC4)CC1 22.5%, CCN1CCN(C(=O)Cn2nc(C)n3c(cc4c(OC)cccc43)c2=O)CC1 41.4%, CCOc1cc(/C=C2\SC(N3CCCCC3)=NC2=O)ccc1O 19%, CN(C)CCNc1ccc(-c2n[nH]c(=O)c3ccccc23)cc1[N+](=O)[O-] 84.4%, COC(=O)c1ccc(-c2noc(CN(Cc3ccccn3)CC3CCCO3)n2)cc1 (configuration not stated) 26.8%, CCN1CCCC1CNC(=O)c1cc2c(=O)n(C)c3ccccc3c2n1C (configuration not stated) 32.5%, Cc1ccc(Cl)cc1-c1ccc(/C=N/n2cnnc2)o1 41.2%, Cc1cc(C)c2nc3nc(C)cc(C)c3c(N)c2c1 28.1%, Cn1c(=O)c2c(nc(N3CCOCC3)n2CCNC2=NCCC2)n(C)c1=O 28%
